# Reference: PMC5540273 (PLoS ONE, 2017)
# Like-named read-outs stand apart in the source and are kept apart here.
# Tests used:
# CDC2L2 = conditions: concentration: 1 μM, replicates: in singlicate; n = 1
# CDC2L5 = tested on: T1, CDC2L5; conditions: concentration: 1 μM, replicates: in singlicate; n = 1
# T1 construct: gene CDK13
# CDK11 = tested on: T2, CDK11; conditions: concentration: 1 μM, replicates: in singlicate; n = 1
# T2 construct: gene CDK19
# CDK2 = conditions: concentration: 1 μM, replicates: in singlicate; n = 1
# CDK3 = conditions: concentration: 1 μM, replicates: in singlicate; n = 1
# CDK4-cyclinD1 = conditions: concentration: 1 μM, replicates: in singlicate; n = 1
# CDK4-cyclinD3 = conditions: concentration: 1 μM, replicates: in singlicate; n = 1
# CDK4 = conditions: concentration: 1 μM, replicates: in singlicate; n = 1
# CDK5 = conditions: concentration: 1 μM, replicates: in singlicate; n = 1
# CDK7 = conditions: concentration: 1 μM, replicates: in singlicate; n = 1
# CDK8 = conditions: concentration: 1 μM, replicates: in singlicate; n = 1
# CDK9 = conditions: concentration: 1 μM, replicates: in singlicate; n = 1
# CDKL1 = conditions: concentration: 1 μM, replicates: in singlicate; n = 1
# CDKL2 = conditions: concentration: 1 μM, replicates: in singlicate; n = 1
# CDKL3 = conditions: concentration: 1 μM, replicates: in singlicate; n = 1
# CDKL5 = conditions: concentration: 1 μM, replicates: in singlicate; n = 1
# CHEK1 = conditions: concentration: 1 μM, replicates: in singlicate; n = 1
# CHEK2 = conditions: concentration: 1 μM, replicates: in singlicate; n = 1
# CIT = conditions: n = 1
# CLK1 = conditions: concentration: 1 μM, replicates: in singlicate; n = 1
# [1] = concentration: 1 μM, replicates: in singlicate
# 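Also: KINOMEscan kinase panel screen.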
smiles,measurement,setting,value
COc1cc(Nc2ncc3c(C)nc(-c4cc5ccccc5[nH]4)n3n2)cc(OC)c1OC [GW869516],%Inh,CDC2L2,8%
same,%Inh,CDC2L5,0%
same,%Inh,CDK11,1%
same,%Inh,CDK2,0%
same,%Inh,CDK3,31%
same,%Inh,CDK4-cyclinD1,22%
same,%Inh,CDK4-cyclinD3,0%
same,%Inh,CDK4,0%
same,%Inh,CDK5,0%
same,%Inh,CDK7,0%
same,%Inh,CDK8,44%
same,%Inh,CDK9,0%
same,%Inh,CDKL1,46%
same,%Inh,CDKL2,1%
same,%Inh,CDKL3,8%
same,%Inh,CDKL5,0%
same,%Inh,CHEK1,0%
same,%Inh,CHEK2,0%
same,%Inh,CIT; [1],100%
same,%Inh,CLK1,88%
CCn1c(-c2nonc2N)nc2c(C#CC(C)(C)O)ncc(OCCCCN)c21.O=C(O)C(F)(F)F.O=C(O)C(F)(F)F [GSK507274],%Inh,CDC2L2,0%
same,%Inh,CDC2L5,0%
same,%Inh,CDK11,0%
same,%Inh,CDK2,3%
same,%Inh,CDK3,16%
same,%Inh,CDK4-cyclinD1,0%
same,%Inh,CDK4-cyclinD3,0%
same,%Inh,CDK4,0%
same,%Inh,CDK5,0%
same,%Inh,CDK7,0%
same,%Inh,CDK8,0%
same,%Inh,CDK9,0%
same,%Inh,CDKL1,0%
same,%Inh,CDKL2,53%
same,%Inh,CDKL3,0%
same,%Inh,CDKL5,10%
same,%Inh,CHEK1,2%
same,%Inh,CHEK2,0%
same,%Inh,CIT; 1 µM,100%
same,%Inh,CLK1,21%
O=c1[nH]cc(-c2ccc(N3CCOCC3)cc2)c2sc(-c3cn[nH]c3)cc12 [GSK2276055],%Inh,CDC2L2,12%
same,%Inh,CDC2L5,0%
same,%Inh,CDK11,0%
same,%Inh,CDK2,0%
same,%Inh,CDK3,6%
same,%Inh,CDK4-cyclinD1,0%
same,%Inh,CDK4-cyclinD3,21%
same,%Inh,CDK4,0%
same,%Inh,CDK5,0%
same,%Inh,CDK7,2%
same,%Inh,CDK8,0%
same,%Inh,CDK9,71%
same,%Inh,CDKL1,11%
same,%Inh,CDKL2,0%
same,%Inh,CDKL3,0%
same,%Inh,CDKL5,0%
same,%Inh,CHEK1,0%
same,%Inh,CHEK2,14%
same,%Inh,CIT; [1],92.1%
same,%Inh,CLK1,90%
COc1ccc(CNC(=O)NC2CCN(c3ccnc(Nc4ccc(F)cc4)n3)CC2)cc1 [GSK1379788],%Inh,CDC2L2,10%
same,%Inh,CDC2L5,0%
same,%Inh,CDK11,3%
same,%Inh,CDK2,0%
same,%Inh,CDK3,3%
same,%Inh,CDK4-cyclinD1,0%
same,%Inh,CDK4-cyclinD3,0%
same,%Inh,CDK4,20%
same,%Inh,CDK5,0%
same,%Inh,CDK7,0%
same,%Inh,CDK8,45%
same,%Inh,CDK9,0%
same,%Inh,CDKL1,9%
same,%Inh,CDKL2,22%
same,%Inh,CDKL3,0%
same,%Inh,CDKL5,0%
same,%Inh,CHEK1,0%
same,%Inh,CHEK2,34%
same,%Inh,CIT; [1],28%
same,%Inh,CLK1,13%
Cl.Cl.NCC(NC(=O)c1cc(-c2ccccc2)c(-c2ccnc3[nH]ccc23)s1)c1ccccc1 (stereo not drawn) [GSK1321561],%Inh,CDC2L2,11%
same,%Inh,CDC2L5,0%
same,%Inh,CDK11,8%
same,%Inh,CDK2,0%
same,%Inh,CDK3,8%
same,%Inh,CDK4-cyclinD1,0%
same,%Inh,CDK4-cyclinD3,0%
same,%Inh,CDK4,27%
same,%Inh,CDK5,0%
same,%Inh,CDK7,0%
same,%Inh,CDK8,30%
same,%Inh,CDK9,0%
same,%Inh,CDKL1,8%
same,%Inh,CDKL2,24%
same,%Inh,CDKL3,58%
same,%Inh,CDKL5,0%
same,%Inh,CHEK1,0%
same,%Inh,CHEK2,0%
same,%Inh,CIT; [1],99.9%
same,%Inh,CLK1,33%
COc1cc(Nc2nccc(-c3c(-c4cccc(NC(=O)c5c(F)cccc5F)c4)nn4ncccc34)n2)cc(OC)c1OC [GSK327238],%Inh,CDC2L2,15%
same,%Inh,CDC2L5,0%
same,%Inh,CDK11,0%
same,%Inh,CDK2,0%
same,%Inh,CDK3,4%
same,%Inh,CDK4-cyclinD1,0%
same,%Inh,CDK4-cyclinD3,97.4%
same,%Inh,CDK4,21%
same,%Inh,CDK5,0%
same,%Inh,CDK7,0%
same,%Inh,CDK8,4%
same,%Inh,CDK9,0%
same,%Inh,CDKL1,20%
same,%Inh,CDKL2,13%
same,%Inh,CDKL3,62%
same,%Inh,CDKL5,10%
same,%Inh,CHEK1,0%
same,%Inh,CHEK2,14%
same,%Inh,CIT; [1],71%
same,%Inh,CLK1,23%
COc1cccc(C(=O)Nc2cccc(Oc3ccc4nc(NC(=O)C5CC5)cn4n3)c2)c1,%Inh,CDC2L2,17%
same,%Inh,CDC2L5,2%
same,%Inh,CDK11,8%
same,%Inh,CDK2,0%
same,%Inh,CDK3,0%
same,%Inh,CDK4-cyclinD1,1%
same,%Inh,CDK4-cyclinD3,0%
same,%Inh,CDK4,0%
same,%Inh,CDK5,0%
same,%Inh,CDK7,0%
same,%Inh,CDK8,38%
same,%Inh,CDK9,0%
same,%Inh,CDKL1,58%
same,%Inh,CDKL2,26%
same,%Inh,CDKL3,7%
same,%Inh,CDKL5,0%
same,%Inh,CHEK1,15%
same,%Inh,CHEK2,0%
same,%Inh,CIT; [1],96.5%
same,%Inh,CLK1,30%
Cc1ccc(S(=O)(=O)Nc2ccc(Nc3nccc(Nc4cccc5[nH]ncc45)n3)cc2)cc1 [GSK581271],%Inh,CDC2L2,0%
same,%Inh,CDC2L5,0%
same,%Inh,CDK11,0%
same,%Inh,CDK2,21%
same,%Inh,CDK3,17%
same,%Inh,CDK4-cyclinD1,0%
same,%Inh,CDK4-cyclinD3,0%
same,%Inh,CDK4,15%
same,%Inh,CDK5,0%
same,%Inh,CDK7,0%
same,%Inh,CDK8,13%
same,%Inh,CDK9,0%
same,%Inh,CDKL1,2%
same,%Inh,CDKL2,22%
same,%Inh,CDKL3,0%
same,%Inh,CDKL5,0%
same,%Inh,CHEK1,0%
same,%Inh,CHEK2,0%
same,%Inh,CIT; [1],28%
same,%Inh,CLK1,85%
Cl.c1ccc(-c2ccc3c(Nc4ccc5[nH]ncc5c4)ccnc3c2)nc1 [GW440137],%Inh,CDC2L2,16%
same,%Inh,CDC2L5,0%
same,%Inh,CDK11,3%
same,%Inh,CDK2,0%
same,%Inh,CDK3,0%
same,%Inh,CDK4-cyclinD1,0%
same,%Inh,CDK4-cyclinD3,29%
same,%Inh,CDK4,0%
same,%Inh,CDK5,0%
same,%Inh,CDK7,8%
same,%Inh,CDK8,26%
same,%Inh,CDK9,11%
same,%Inh,CDKL1,7%
same,%Inh,CDKL2,40%
same,%Inh,CDKL3,0%
same,%Inh,CDKL5,0%
same,%Inh,CHEK1,0%
same,%Inh,CHEK2,14%
same,%Inh,CIT; [1],11%
same,%Inh,CLK1,48%
